From ChEMBL document CHEMBL3988442, “University of Dundee, Small-Polar-MMV Screening Library” (2021)
For some of these results: Entries with a potency or affinity are not part of this list.

How the values were obtained:
Set-up in all cases: scale not given: direction of the effect not stated beside the values
[1] = biological target: Protein translocase subunit SecA (Escherichia coli (strain K12)) (UniProt P10408); assay: Assay to Identify E. coli SecA ATPase Inhibitors; type: functional; details: 30 µM
[2] = biological target: T1, Ubiquitin-activating enzyme e1, putative (Leishmania donovani (strain BPK282A1)) (UniProt E9BSI1); assay: Leishmania donovani Ubiquitin Activating Enzyme (LdE1); type: functional; details: 30 µM
T1 sequence (whole entry): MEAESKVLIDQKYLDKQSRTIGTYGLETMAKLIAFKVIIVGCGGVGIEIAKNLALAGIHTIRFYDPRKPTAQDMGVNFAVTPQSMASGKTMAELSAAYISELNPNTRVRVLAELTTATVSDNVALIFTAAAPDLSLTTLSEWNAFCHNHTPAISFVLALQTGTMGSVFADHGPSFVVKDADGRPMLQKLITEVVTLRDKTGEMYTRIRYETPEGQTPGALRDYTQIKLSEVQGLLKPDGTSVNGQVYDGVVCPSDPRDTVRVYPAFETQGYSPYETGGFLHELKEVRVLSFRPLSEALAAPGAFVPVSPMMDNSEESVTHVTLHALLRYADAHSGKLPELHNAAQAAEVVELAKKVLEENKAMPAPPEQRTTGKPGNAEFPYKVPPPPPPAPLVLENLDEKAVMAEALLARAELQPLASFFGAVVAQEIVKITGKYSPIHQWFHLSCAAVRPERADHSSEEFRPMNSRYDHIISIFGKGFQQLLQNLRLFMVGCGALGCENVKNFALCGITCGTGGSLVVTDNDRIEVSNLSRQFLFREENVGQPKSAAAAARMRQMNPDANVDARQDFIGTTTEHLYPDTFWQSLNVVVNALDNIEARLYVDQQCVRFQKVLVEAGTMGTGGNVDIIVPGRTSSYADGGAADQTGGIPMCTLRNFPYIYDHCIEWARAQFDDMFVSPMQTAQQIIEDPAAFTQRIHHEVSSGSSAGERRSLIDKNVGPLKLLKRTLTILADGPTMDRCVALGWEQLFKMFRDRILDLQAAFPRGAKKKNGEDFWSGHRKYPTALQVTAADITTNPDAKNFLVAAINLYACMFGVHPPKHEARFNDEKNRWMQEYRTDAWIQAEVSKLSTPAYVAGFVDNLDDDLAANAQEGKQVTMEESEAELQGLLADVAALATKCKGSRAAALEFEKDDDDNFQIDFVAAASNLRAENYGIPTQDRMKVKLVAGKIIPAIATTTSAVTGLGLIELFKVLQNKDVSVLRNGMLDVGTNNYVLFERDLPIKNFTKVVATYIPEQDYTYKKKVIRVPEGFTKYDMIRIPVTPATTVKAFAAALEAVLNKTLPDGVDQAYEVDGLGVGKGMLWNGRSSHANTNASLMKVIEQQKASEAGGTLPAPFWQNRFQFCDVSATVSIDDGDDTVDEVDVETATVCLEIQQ

[3] = biological target: Sialic acid-binding Ig-like lectin 9 (Homo sapiens) (UniProt Q9Y336); assay: Hs-Siglec9 ALPHAscreen SOP 20170721; details: 10 µM
Trypanosoma cruzi = assay: Trypanosoma cruzi phosphomannomutase and mannose-1-phosphate guanylyltransferase assay; type: functional; details: 10 µM
[4] = biological target: T2, Arginase-2, mitochondrial (Homo sapiens) (UniProt P78540); assay: in vitro enzyme assay to detect the production of urea directly proportional to the activity of Arginase II; type: functional; details: 33.3 µM; note: in the data most compounds retested in dose-response had high values
T2 sequence (whole entry): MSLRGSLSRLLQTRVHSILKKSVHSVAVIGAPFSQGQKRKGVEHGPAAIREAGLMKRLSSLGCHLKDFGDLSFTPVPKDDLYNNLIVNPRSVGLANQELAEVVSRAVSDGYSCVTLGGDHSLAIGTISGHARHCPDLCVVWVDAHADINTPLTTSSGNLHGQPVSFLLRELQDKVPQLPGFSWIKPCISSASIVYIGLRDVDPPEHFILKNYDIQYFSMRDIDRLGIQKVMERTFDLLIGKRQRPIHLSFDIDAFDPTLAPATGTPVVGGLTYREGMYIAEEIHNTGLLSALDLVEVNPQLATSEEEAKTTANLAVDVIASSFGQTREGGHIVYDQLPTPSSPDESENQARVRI

[5] = biological target: T3, Proteasome subunit beta (Trypanosoma cruzi) (UniProt O96673); assay: Trypanosoma cruzi proteasome chymotrypsin-like activity (TcProtChymo) assay.; note: in the data most compounds retested in dose-response had high values; type: functional; details: 9.37 µM
T3 sequence (whole entry): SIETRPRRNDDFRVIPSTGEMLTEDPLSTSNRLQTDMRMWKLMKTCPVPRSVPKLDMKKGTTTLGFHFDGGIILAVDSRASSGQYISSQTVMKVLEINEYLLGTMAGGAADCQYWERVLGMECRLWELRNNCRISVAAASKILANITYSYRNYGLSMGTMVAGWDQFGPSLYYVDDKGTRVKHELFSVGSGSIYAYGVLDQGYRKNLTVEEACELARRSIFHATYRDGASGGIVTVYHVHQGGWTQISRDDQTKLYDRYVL

Homo sapiens = species on record: Homo sapiens; assay: To identify inhibition of the IFN signalling (Jak-Stat) pathway via expression of an eGFP reporter gene under the control of an IFN-stimulated response element (ISRE) containing MxA promoter.; type: functional; details: 30 µM
[6] = biological target: T4, Tyrosyl-tRNA synthetase, putative (Trypanosoma cruzi (strain CL Brener)) (UniProt Q4DSP6); assay: Trypanosoma cruzi tyrosyl tRNA synthetase (TcYRS) _High Tyrosine SOP; type: functional; details: 30 µM; note: in the data most compounds retested in dose-response had high values
T4 sequence (whole entry): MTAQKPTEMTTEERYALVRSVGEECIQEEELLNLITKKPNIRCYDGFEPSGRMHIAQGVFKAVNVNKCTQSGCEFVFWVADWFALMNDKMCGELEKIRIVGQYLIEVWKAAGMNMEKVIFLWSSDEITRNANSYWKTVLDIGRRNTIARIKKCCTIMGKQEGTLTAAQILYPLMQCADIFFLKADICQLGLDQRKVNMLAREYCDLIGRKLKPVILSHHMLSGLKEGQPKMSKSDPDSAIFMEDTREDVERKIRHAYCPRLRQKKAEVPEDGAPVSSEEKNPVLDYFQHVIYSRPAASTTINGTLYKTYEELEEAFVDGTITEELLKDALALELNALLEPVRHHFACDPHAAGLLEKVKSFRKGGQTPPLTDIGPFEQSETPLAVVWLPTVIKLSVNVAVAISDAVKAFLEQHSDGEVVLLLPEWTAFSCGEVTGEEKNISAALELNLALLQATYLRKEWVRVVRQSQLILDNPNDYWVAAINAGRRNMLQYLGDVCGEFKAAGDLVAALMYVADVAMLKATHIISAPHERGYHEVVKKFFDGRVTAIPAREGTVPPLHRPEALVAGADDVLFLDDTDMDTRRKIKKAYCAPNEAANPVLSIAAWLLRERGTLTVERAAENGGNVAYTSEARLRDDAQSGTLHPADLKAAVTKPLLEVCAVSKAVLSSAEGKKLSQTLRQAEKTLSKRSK

[7] = biological target: T4, Tyrosyl-tRNA synthetase, putative (Trypanosoma cruzi (strain CL Brener)); assay: Trypanosoma cruzi tyrosyl tRNA synthetase (TcYRS) SOP; type: functional; details: 30 µM
[8] = biological target: Chromo domain-containing protein 1 (Saccharomyces cerevisiae (strain ATCC 204508 / S288c) (Baker's yeast)) (UniProt P32657); assay: ScCHD-1 Enzyme Inhibition Assay; type: functional; details: 30 µM; note: in the data most compounds retested in dose-response had high values
Sequence of Chromo domain-containing protein 1 (Saccharomyces cerevisiae (strain ATCC 204508 / S288c) (Baker's yeast)) (P32657 whole entry, the tested form may be a part): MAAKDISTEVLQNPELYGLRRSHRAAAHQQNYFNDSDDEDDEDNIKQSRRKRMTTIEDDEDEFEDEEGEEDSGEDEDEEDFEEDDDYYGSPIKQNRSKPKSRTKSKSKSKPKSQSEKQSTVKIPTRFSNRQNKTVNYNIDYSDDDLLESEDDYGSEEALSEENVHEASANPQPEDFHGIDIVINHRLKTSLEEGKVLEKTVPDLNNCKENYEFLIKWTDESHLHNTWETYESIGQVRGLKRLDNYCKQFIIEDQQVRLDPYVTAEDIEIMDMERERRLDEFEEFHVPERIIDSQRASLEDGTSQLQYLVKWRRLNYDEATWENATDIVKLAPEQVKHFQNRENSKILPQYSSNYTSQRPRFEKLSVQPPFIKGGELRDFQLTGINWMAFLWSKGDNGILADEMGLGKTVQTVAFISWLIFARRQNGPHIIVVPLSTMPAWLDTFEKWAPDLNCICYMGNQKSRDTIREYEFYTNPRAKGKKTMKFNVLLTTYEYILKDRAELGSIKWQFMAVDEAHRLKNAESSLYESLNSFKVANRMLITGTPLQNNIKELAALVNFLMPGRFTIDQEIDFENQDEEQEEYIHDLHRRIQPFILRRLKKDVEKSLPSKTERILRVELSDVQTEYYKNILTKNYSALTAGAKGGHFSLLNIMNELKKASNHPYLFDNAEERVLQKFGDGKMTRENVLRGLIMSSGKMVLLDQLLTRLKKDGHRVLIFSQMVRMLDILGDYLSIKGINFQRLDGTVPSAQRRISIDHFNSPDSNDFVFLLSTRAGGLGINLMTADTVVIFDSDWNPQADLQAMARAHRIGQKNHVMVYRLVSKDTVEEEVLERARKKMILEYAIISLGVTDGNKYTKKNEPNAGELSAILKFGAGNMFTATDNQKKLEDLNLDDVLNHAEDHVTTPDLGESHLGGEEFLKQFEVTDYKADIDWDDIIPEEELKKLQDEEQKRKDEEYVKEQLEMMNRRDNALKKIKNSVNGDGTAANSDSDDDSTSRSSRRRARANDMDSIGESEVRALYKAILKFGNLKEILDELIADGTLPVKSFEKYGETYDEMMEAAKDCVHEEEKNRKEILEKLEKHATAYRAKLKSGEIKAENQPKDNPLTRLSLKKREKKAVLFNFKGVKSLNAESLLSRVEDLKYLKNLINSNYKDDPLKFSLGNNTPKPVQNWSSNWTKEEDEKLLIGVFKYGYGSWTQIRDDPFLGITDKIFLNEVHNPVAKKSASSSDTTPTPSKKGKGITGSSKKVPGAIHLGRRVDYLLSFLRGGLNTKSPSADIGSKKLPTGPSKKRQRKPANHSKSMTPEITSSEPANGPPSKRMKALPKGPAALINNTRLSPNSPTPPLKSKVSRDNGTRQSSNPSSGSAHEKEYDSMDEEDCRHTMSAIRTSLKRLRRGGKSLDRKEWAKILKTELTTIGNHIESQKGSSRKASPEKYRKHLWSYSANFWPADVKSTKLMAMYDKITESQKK

Sequence of Sialic acid-binding Ig-like lectin 9 (Homo sapiens) (Q9Y336 whole entry): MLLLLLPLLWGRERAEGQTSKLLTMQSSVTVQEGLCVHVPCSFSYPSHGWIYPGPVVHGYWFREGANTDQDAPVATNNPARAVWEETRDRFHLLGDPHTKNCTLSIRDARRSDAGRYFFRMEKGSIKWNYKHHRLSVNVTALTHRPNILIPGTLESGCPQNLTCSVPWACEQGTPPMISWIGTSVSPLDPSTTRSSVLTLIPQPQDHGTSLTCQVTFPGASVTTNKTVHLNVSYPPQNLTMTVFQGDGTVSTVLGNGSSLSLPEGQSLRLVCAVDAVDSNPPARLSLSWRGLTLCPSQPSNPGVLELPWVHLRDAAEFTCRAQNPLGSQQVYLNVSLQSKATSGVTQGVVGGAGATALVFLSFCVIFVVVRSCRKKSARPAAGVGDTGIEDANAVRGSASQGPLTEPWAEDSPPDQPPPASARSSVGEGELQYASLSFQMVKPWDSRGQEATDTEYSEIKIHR
Sequence of Protein translocase subunit SecA (Escherichia coli (strain K12)) (P10408 whole entry): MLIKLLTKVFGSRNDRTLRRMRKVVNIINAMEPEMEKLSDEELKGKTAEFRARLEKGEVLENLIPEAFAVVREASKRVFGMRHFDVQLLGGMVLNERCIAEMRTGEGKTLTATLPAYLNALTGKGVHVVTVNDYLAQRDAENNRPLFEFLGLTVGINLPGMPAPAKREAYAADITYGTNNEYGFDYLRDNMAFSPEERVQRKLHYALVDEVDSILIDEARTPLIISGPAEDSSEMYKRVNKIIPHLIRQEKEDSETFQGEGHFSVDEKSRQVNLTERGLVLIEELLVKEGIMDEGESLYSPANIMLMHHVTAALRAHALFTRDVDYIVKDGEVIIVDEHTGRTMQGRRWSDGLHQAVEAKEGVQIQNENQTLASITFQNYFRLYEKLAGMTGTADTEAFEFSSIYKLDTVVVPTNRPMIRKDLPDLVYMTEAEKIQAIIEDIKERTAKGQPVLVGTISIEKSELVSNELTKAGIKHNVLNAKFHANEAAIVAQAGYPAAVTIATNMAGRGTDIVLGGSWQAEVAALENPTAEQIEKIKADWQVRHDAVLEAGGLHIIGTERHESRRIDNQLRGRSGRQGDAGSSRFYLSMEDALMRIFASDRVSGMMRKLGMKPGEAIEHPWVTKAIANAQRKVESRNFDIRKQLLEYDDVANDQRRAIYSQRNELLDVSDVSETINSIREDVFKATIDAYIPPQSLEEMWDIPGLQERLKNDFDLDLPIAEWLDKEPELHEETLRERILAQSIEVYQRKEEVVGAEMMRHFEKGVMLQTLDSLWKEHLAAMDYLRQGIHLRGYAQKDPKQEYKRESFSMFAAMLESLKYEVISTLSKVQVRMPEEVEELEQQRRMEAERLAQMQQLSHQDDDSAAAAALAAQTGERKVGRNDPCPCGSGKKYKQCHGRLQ

SMILES	Percent Effect [1] [%]	Percent Effect [2] [%]	Percent Effect [3] [%]	Percent Effect (Trypanosoma cruzi) [%]	Percent Effect [4] [%]	Percent Effect [5] [%]	Percent Effect (Homo sapiens) [%]	Percent Effect [6] [%]	Percent Effect [7] [%]	Percent Effect [8] [%]
CCc1nc(C2CCCN2CCc2ccccn2)no1 (stereo not given)	0.816	20.5	-18.3	5.35	1.23	18.7	23.6	10.1	20.5	-7.66
CCc1nc(CNCC2CCCN2c2cc(NC)ncn2)cs1 (stereo not given)	-1.05	0	1.02	9.48	1.64	6.91	-11.3	3.35	6.02	-3.49
NC(=O)c1cc(C2CCCN(CCc3ccccn3)C2)n[nH]1 (stereo not given)	-0.145	-12.8	-3.53	3.29	4.1	-3.67	2.63	3.35	-1.21	-1.37
CN(C)S(=O)(=O)N1CC[C@]2(C[C@H](Oc3cccnc3)CO2)C1	-2.88	14.3	-1.9	1.66	8.91	23.7	1.15	11.1	15.4	-4.29
Cc1[nH]ccc1C(=O)N1CCCC(c2nccn2Cc2cscn2)C1 (stereo not given)	-7.46	-5.41	27.9	9.99	57	15.2	8.11	7.98	17.1	-3.33
Cc1ccccc1N1CC2(CCN(S(=O)(=O)C3CC3)C2)CC1=O (stereo not given)	0.787	16.9	-5.74	-5.07	4.57	17.4	11.8	3.87	10	-8.76
Cc1cc(C(=O)NCc2ccc(N3CCCC(C(N)=O)C3)cc2)[nH]n1 (stereo not given)	-7.13	10.7	-2.98	-3.21	-0.887	16.2	14.9	0.526	5.13	-7.84
COc1cc(C)nc(N2CCN(C(=O)CNC(C)(C)C)CC2)n1	-1.19	5.13	-1.55	-1.22	4.51	-3.67	19.9	0.478	8.43	-2.39
Cc1nc(CN2CCCC(CCc3c(F)cccc3F)C2)c[nH]1 (stereo not given)	-4.35	-13.5	23.7	9.6	-6.64	1.37	18.7	5.85	7.32	96.9
Cc1n[nH]c(=O)c2c(NC(=O)CN3CCCC(C(F)(F)F)C3)oc(C)c12 (stereo not given)	2.19	23.1	-19.8	1.41	0	17.7	-1.71	3.35	22.9	-4.61
